# IL-2 act = activators of IL-2; IL-2 activation reporter assay, cell-based qHTS; stimulated with anti-CD3/CD4/CD28 beads; in transgenic mouse T cells; activation, % (series mostly up to about 46 µM); 0.065% of 360,000 active; AID 652025; in the data active means activation above about 50%; inconclusive means mostly about 30% to 49%
#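 Unstimulated transgenic mouse T cells; 60-min compound exposure; bead-based TCR/CD4/CD28 stimulation; 18 h culture, 37 degrees C; dual fluorescence (EGFP, DsRed) plate cytometry.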
# PKM2 activator = activators of human pyruvate kinase M2. 0.34% of 260,000 active. AID 1631. Potency, µM (series often up to 57.5 µM), hits mostly activators. P14618. purified PKM2, Kinase-Glo ATP luminescence, activation; response scale: 0% is enzyme alone, no compound; further: nearly all actives have a fitted effect of over 55% in size
#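 Kinase-Glo luminescence reports ATP generated from ADP (0.1 mM) and PEP (0.5 mM) by purified hPK-M2 after 1 h at room temperature, pH 7.2 imidazole buffer; intermediate enzyme activity allows detecting inhibitors and activators.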
# NPSR antagonist = blocks cAMP signaling of the human neuropeptide S receptor. CHO-NPSR cells, cAMP TR-FRET, antagonist mode. Potency, µM (doses to about 38.3 µM), actives largely listed as inhibitors. 1% of 220,000 active. AID 1461; further: nearly all actives have a fitted effect of over 50% in size
# ClpP mod = qHTS Assay for Activators of ClpP; Potency, µM (highest dose often 57.5 µM); AID 651965, 2013; purified B. subtilis ClpP, FRET peptide cleavage, 20 min; 1.9% of 340,000 active; active means well fitted falling curve with a large enough effect; inconclusive means small, poorly fitted or top-dose-only effect; inactive means no such curve, though single readings can be large or run the other way; further: the source files actives as falling curves though it sought activators and does not explain the sign; nearly all actives have a fitted effect of over 65% in size
#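 Buffer: 100 mM Tris/HCl pH8, 100 mM KCl, 0.05% low protease BSA, 2.5% glycerol, 0.01% Tween-20. ClpP 10 microg/mL final; 20 min RT; delta FRET normalized to ADEP and DMSO controls.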
# Hits are given with their value; i = inactive; ? = inconclusive; nt = no result shown; [ ] = dose if it differs, or a comment. Sampled rows, rich in hits. Any-hit rate of the full collection: about 2%. Unless noted, the call rests on the fitted dose curve; in most records, active means well fitted curve in the direction sought with a large enough effect; inconclusive means small, poorly fitted or top-dose-only effect, or another doubt; inactive means no such curve, though single readings can be large; an effect the other way counts as inactive or inconclusive.
SMILES,IL-2 act,PKM2 activator,NPSR antagonist,ClpP mod
CCOC(=O)c1sc(=NC(=O)c2ccc(S(=O)(=O)N3CC(C)OC(C)C3)cc2)n(C)c1C (stereo not drawn),i,i,10µM,i
O=C(CNC(=S)N(Cc1ccc(F)cc1)C1CCCCC1)NCCN1CCOCC1,i,i,i,nt
CC(C)[C@H](Nc1ccc(C(F)(F)F)cc1[N+](=O)[O-])C(=O)O,i,i,i,i
Cc1cccc2cc(C#N)c(NCCNS(=O)(=O)c3ccc4c(c3)OCCO4)nc12,i,?,i,32µM
COc1ccc(OC)c2c1CCC2=O,i,i,i,32µM
COCc1nc(-c2ccc(-c3ccc(C)cc3)nc2OC)no1,i,i,i,35µM
COc1ccccc1CC(=O)N1CCCC1,i,i,i,i
O=C(CN1CCN(S(=O)(=O)c2ccc3c(c2)OCCO3)CC1)Nc1cccc(F)c1,i,nt,nt,nt
O=C(CCN1CCC2CCC(C2)C1)c1ccc(F)cc1 (stereo not drawn),i,nt,nt,i
COc1cccc(NC(=O)CN(C)C(=O)Cc2ccc3c(c2)OCCO3)c1,i,nt,nt,i
CCc1cc(=O)oc2cc(C)cc(OCc3nn[nH]n3)c12,i,i,i,?
Nc1c(C(=O)NC2CCCCC2)nsc1C(=O)OCC(=O)NC1CCCCC1,i,i,?,25.1µM
COc1cc(-c2nc(-c3ccccc3)c(-c3cccs3)[nH]2)cc(OC)c1O,i,i,i,28.2µM
Nc1ccccc1C(=O)NCc1ccccc1,i,i,i,28.2µM
CC1=C(C)/C(=N\OS(=O)(=O)c2ccc(C)cc2)C=CC1=O,i,?,?,i
CCOC(=O)N1CCN(C(=O)c2cccn3c(=O)c4sccc4nc23)CC1,i,i,i,25µM
Cc1cc(C)n2ncc(C(=O)NCc3ccccc3)c2n1,i,i,i,28µM
COc1ccc2[nH]c(C(=O)O)c(CCN3C(=O)c4ccc(C(=O)O)cc4C3=O)c2c1,i,nt,nt,i
COc1ccc(-c2ccc(-c3noc(C)n3)c(OC)n2)cc1,i,i,i,14µM
Cc1ccc(S(=O)(=O)NC(CC(=O)NCc2ccco2)c2ccco2)cc1 (stereo not drawn),i,i,i,i
Cc1ccc(CNC(=O)C2CC(=O)N(CCC(C)C)C2)cc1 (stereo not drawn),i,i,i,i
Cc1cccc(-c2nnc(NC(=O)c3cccs3)s2)c1,i,i,i,i
Cc1ccc(SCC(=O)Nc2ccc(-c3nc4ccccc4[nH]3)cc2)cc1,i,i,i,25µM
c1cncc(CSc2nnc3ccc(-c4ccncc4)nn23)c1,i,i,i,i
Cc1ccc(N(Cc2cc3ccc(C)cc3[nH]c2=O)S(C)(=O)=O)c(C)c1,i,22µM,i,i
SMILES,IL-2 act,PKM2 activator,NPSR antagonist,ClpP mod
COc1ccccc1-c1nc(C#N)c(N2CCN(c3ccccc3)CC2)o1,i,i,i,28µM
CC1CCCN(c2oc(-c3cccc4ccccc34)nc2C#N)C1 (stereo not drawn),i,i,i,3.2µM
CCOc1cc(C(=O)Nc2ccc3oc(-c4ccc(CC)cc4)nc3c2)cc(OCC)c1OCC,nt,nt,nt,i
CC1(C)CC(=O)C2=C(C1)NC(Nc1nc3ccccc3o1)=NC2c1ccccn1 (stereo not drawn),i,i,i,nt
CCCNC(=O)C1CCN(c2nc(C)cc(C)n2)CC1,i,i,i,16µM
O=c1nccc(N/N=C/c2ccccc2O)[nH]1,i,nt,nt,nt
Cc1nn(CCOc2cccc(Br)c2)c(C)c1[N+](=O)[O-],i,i,i,nt
Nc1c2c(nc3ccn(Cc4ccccc4)c(=O)c13)CCC2,i,14.1µM,i,31.6µM
Cc1cccc(C)c1NC(=O)C1c2ccccc2OCC(=O)N1Cc1ccc2c(c1)OCO2 (stereo not drawn),i,nt,nt,i
O=C(NCC(c1ccc2c(c1)OCO2)N1CCN(c2ccc(F)cc2)CC1)c1cccc([N+](=O)[O-])c1 (stereo not drawn),nt,nt,nt,i
CC(C)c1ccc(S(=O)(=O)c2n[nH]n3c2nc(=O)c2ccccc23)cc1,i,i,i,25µM
O=C(COC(=O)C1CCN(S(=O)(=O)c2cccs2)CC1)Nc1ccccc1,i,i,i,nt
COc1ccc(CNC(=O)CCCc2nnc3n(CCC(C)C)c(=O)c4sccc4n23)cc1,nt,nt,nt,i
COc1ccc(NC(=O)CSc2nc3c(c(-c4cccs4)c2C#N)CN(C)CC3)cc1OC,i,?,i,i
CC1=NNC(=O)/C1=C\c1cn(-c2ccccc2)nc1-c1cccs1,i,i,10µM,i
CCS(=O)(=O)Nc1cccc(C2=NN(S(=O)(=O)c3ccccc3)C(c3ccco3)C2)c1 (stereo not drawn),i,?,i,nt
O=C(N/N=C/c1ccc(F)cc1)c1ccc(-n2cnnn2)cc1,i,nt,nt,nt
Cc1cccc(NC(=O)/C(C#N)=C\c2cccnc2)c1,i,i,i,i
CC12CCC(c3nnc(SCc4ccc(Cl)cc4)nc31)C2(C)C (stereo not drawn),i,i,i,20µM
COc1cc2[nH]c3c(=O)n(CCN(C(C)C)C(C)C)cnc3c2cc1OC,i,i,i,28µM
COc1ccc2[nH]c(=O)c(CN(Cc3ccco3)Cc3nnnn3Cc3ccccc3)cc2c1,i,i,?,25µM
C=C(Cl)COc1cc(C)cc2oc(=O)cc(CC)c12,i,i,i,31.6µM
Cc1ccccc1C(=O)NCc1ccc2c(c1)CCN2C(=O)c1ccccc1,nt,nt,nt,i
CC(C)NC(=O)C1(C)CCN1C/C=C/c1ccccc1 (stereo not drawn),i,nt,nt,i
CSc1ccc(/C=C/C(=O)OCC(=O)NC(C)C)cc1,i,i,i,nt
SMILES,IL-2 act,PKM2 activator,NPSR antagonist,ClpP mod
S=c1[nH]nc(C2(c3ccccc3)CCCC2)o1,i,i,i,i
Cc1cccc(N2CCN(C(=O)Cn3c(-c4cccs4)cc4ccccc43)CC2)c1C,nt,nt,nt,16µM
NC(=O)C1CCN(C(=O)Cn2c(-c3cccs3)cc3ccccc32)CC1,nt,nt,nt,32µM
CCCC(=O)Nc1c(-c2cccs2)c(=O)c2ccccc2n1CC,nt,i,i,nt
CCCC(=O)O[C@]1(C(=O)CCl)[C@@H](C)C[C@H]2[C@@H]3CCC4=CC(=O)C=C[C@]4(C)[C@@]3(F)C(=O)C[C@@]21C,i,i,3.16µM,i
COc1ccc(-c2cc3ccccc3n2CC(O)CN2CCOCC2)cc1 (stereo not drawn),i,i,i,8.91µM
CCc1c(C)c2ccc(OCC(=O)OC(C)C)c(C)c2oc1=O,i,i,i,25µM
COc1ccccc1N1CCN(C(=O)c2cc3c(s2)-c2ccccc2OC3)CC1,i,i,nt,14µM
Cn1c2cc(Br)sc2c2cnn(Cc3ccc(F)cc3F)c(=O)c21,i,nt,nt,nt
c1ccc2c3c(cc(N4CCOCC4)c2c1)OC1(N2CCOCC2)CCCCC1O3 (stereo not drawn),i,i,?,31.6µM
Cc1cccc(NC(=O)c2ccc3c(c2)C(=O)N(c2ccccc2C)C3=O)n1,i,nt,nt,i

# Source: PubChem (National Center for Advancing Translational Sciences (NCATS))
